Assay outcomes: PubChem, National Center for Advancing Translational Sciences (NCATS)
MCF10A rereplic: DNA re-replication induction in MCF 10a cells | MCF 10A DNA re-replication, Hoechst nuclear intensity, 48 h | Potency, µM (doses to about 46.1 µM), usual class: activators | actives 2.9% (n = 350,000) | AID 624296; further: nearly all actives have a fitted effect of over 50% in size
IL1B secr inh: inflammasome signaling inhibition, IL-1 beta readout. THP-1 LPS/ATP IL-1B secretion, AlphaLISA, 16 h; stronger effect = lower value. activity change, % at 57.5 µM. actives 4.7% (n = 360,000). AID 743279; in the data active means activity change below about -50%; inconclusive means mostly about -30% to -49%
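THP-1 cells pretreated 1 hr with compounds (up to 57.5 uM final), then stimulated with LPS (250 ng/mL final) plus ATP (1.25 mM final); secreted IL-1B measured by AlphaLISA after 16 hr, decreased signal indicating inhibition.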
PINK1 expr mod: changes PINK1 expression | PINK1 immunofluorescence, high-content cytometry, 24 h | Potency, µM (series often up to 76.6 µM), most hits filed as activators | actives 0.2% (n = 410,000) | AID 624263; active means well fitted activation curve with a large enough effect; inconclusive means small, poorly fitted or top-dose-only effect; cell line not stated here; further: nearly all actives have a fitted effect of over 65% in size
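Readout is PINK1 immunofluorescence, quantified alongside mitochondrial, cell and nuclear markers by laser-scanning microplate cytometry. Cells from a stable line were exposed to compound titrations (5 concentrations) for 24 hours, with CCCP controls.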
SW480 rerep: inducers of DNA re-replication in SW480 colon cancer cells. SW480 DNA re-replication, Hoechst DNA content imaging, 48 h. Potency, µM (highest dose often 46.1 µM), hits mostly activators. actives 1.8% (n = 340,000); further: nearly all actives have a fitted effect of over 55% in size
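First, 250 cells per well were seeded. Next, compound or vehicle (23 nL) was pinned in, plates sat 48 hr at 37 C. Finally Hoechst was added for 40 min before fluorescence scanning.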
ATXN2 expr inh: inhibitors of ATXN2 expression. HEK-293 ATXN2-luciferase reporter, luminescence, 24 h. Potency, µM (doses to about 57 µM), most hits filed as inhibitors. actives 0.72% (n = 360,000). AID 1745845; further: nearly all actives have a fitted effect of over 55% in size
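ATXN2-luciferase reporter cells (luciferase flanked by upstream and downstream ATXN2 gene portions) were treated 24 h at 37 °C with compounds at up to 57 uM. SteadyGlo luminescence gave expression; GF-AFC fluorescence gave viability.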
S2 tox: viability counter-screen for ATXN expression inhibitors; S2 cells (HEK-293 line with an ATXN2-luciferase reporter) viability, CellTiter-Fluor protease fluorescence, 24 h; Potency, µM (titrated, usually from 56.7 µM), hits mostly cytotoxic; actives 0.49% (n = 400,000); further: nearly all actives have a fitted effect of over 40% in size
A number is an active result; i = inactive; ? = inconclusive; nt = no result given; ! = a repeat was not active; [ ] = dose if it differs, or a comment. An excerpt weighted towards active compounds, which were near 7.1% of everything screened. Unless noted, the call rests on the fitted dose curve; in most records, active means well fitted curve in the direction sought with a large enough effect; inconclusive means small, poorly fitted or top-dose-only effect, or another doubt; inactive means no such curve, though single readings can be large; an effect the other way counts as inactive or inconclusive.

SMILES	MCF10A rereplic	IL1B secr inh	PINK1 expr mod	SW480 rerep	ATXN2 expr inh	S2 tox
O=C(O)CNC(=O)[C@@H](CS)Cc1ccccc1	nt	nt	nt	nt	nt	i
CCSc1nnc(NS(=O)(=O)c2ccc(OC)cc2)s1	0.731µM	i	i	i	i	i
O=C(NCCN1CCOCC1)/C(=C/c1ccc(Cl)cc1)NC(=O)c1ccccc1	i	?	i	i	i	i
Cc1ccc(NC(=O)C2(C)Cc3ccccc3C(=O)O2)c(C)c1 (centres undefined)	nt	nt	i	nt	i	i
O=C(/C=C/c1ccc(Cl)cc1)Nc1cc(S(=O)(=O)N2CCOCC2)ccc1N1CCOCC1	i	?	i	?	i	i
N=C1SC(c2ccccc2)C(=O)N1c1ncc(Cc2ccccc2Cl)s1 (centres undefined)	?	i	i	i	18µM	nt
O=C(/C(=C/O)N=Nc1cccc(C(F)(F)F)c1)c1ccccc1	?	-95	i	i	?	i
CCOC(=O)c1[nH]c(C=O)c(C(=O)OCC)c1C	11.6µM	i	i	5.8µM	i	?
Cc1ccnc(NC(=O)c2ccccc2NC(=O)c2ccc(Cl)cc2Cl)c1	6.5µM	i	i	4.6µM	nt	nt
Cc1c(-c2ccc(Br)cc2)nc2ccccn12	?	-81	i	i	i	i
Cc1ccc2c(c1)c1c(n2CC(O)Cn2nc(C)c(Br)c2C)C(=O)CCC1 (centres undefined)	i	i	i	i	i	i
CN1C2=NCCN2C(=O)c2cc(Cl)ccc21	i	i	i	?	i	i
Cc1cc2[nH]c3c4ccccc4nc(C)c3c2cc1C	i	-112.4	i	i	?	nt
COc1cc(NC(=O)c2cccs2)c(C(=O)OCC(=O)NC(=O)NCc2ccccc2)cc1OC	15µM	i	i	i	i	i
Cc1[nH]nc2nc(SCC(=O)NC3CCCCC3)n(-c3ccc(Br)cc3)c(=N)c12	11.6µM	i	i	?	12.6µM	20µM
CSc1cccc(NC(=O)CN2C(=O)COc3ccc(S(=O)(=O)N4CCC(C)CC4)cc32)c1	nt	nt	i	nt	nt	nt
CCN(Cc1ccccc1)C(=O)Cn1c(=O)n(-c2cccc(C)c2)c(=O)c2c1c1cc(C)ccc1n2C	nt	nt	i	nt	i	i
CC(C)OC(=O)/C(=C\c1cccc2ccccc12)NC(=O)c1ccccc1	?	-79	i	i	i	i
CCOC(=O)C1CCCN(CCC(=O)Nc2ccc(Br)c(C)c2)C1 (centres undefined)	i	i	i	i	nt	i
Cc1nc2nc(-c3ccc(F)cc3)cn2nc1C	i	i	i	i	nt	nt
Cc1nn(CC(=O)Nc2ccc(C(C)C)cc2)c(=O)c2c(C)n(-c3ccc(Cl)cc3)nc12	nt	nt	i	nt	nt	nt
O=c1[nH]c(CN2CCN(C/C=C/c3ccccc3)CC2)nc2cc(Cl)ccc12	?	-72	i	?	i	?
CN(CCc1ccccc1)C(=O)c1ccc(NC(=O)Cc2ccc(NC(=O)C3CCN(C(=O)C4CC4)CC3)cc2)cc1	i	-56.1	i	?	i	i
CC(C)c1cc(C(=O)N2CCCC(C(=O)c3ccc4ccccc4c3)C2)on1 (centres undefined)	?	-89.2	i	i	i	?
O=[N+]([O-])c1ccc(N2CCCCC2)cc1SCCO	i	i	i	i	i	i
SMILES	MCF10A rereplic	IL1B secr inh	PINK1 expr mod	SW480 rerep	ATXN2 expr inh	S2 tox
COC(=O)COc1cccc2c(=O)n(CC(=O)N3CCCCC3)ccc12	i	i	i	i	nt	nt
O=C1C=CC(=O)N1c1ccc2c(c1)Cc1cc(F)ccc1-2	?	-64	i	?	i	?
COc1cccc(/C=N/NC(=O)c2cc(-c3cccn3C)n[nH]2)c1	i	-52.9	i	i	i	i
CCCC(O)(c1ccc(Br)cc1)C(CN1CCOCC1)c1ccc(Cl)cc1 (centres undefined)	?	-84.1	i	?	i	i
Nc1ccc(/C=C/C(=O)c2ccco2)cc1	i	i	i	i	i	i
COC(=O)c1c(NC(=O)Cc2coc3cc(C)ccc23)sc2c1CCCC2	nt	nt	i	nt	i	i
O=C(C[C@@H]1C/C=C\C[C@@H](Cc2ccc(F)cc2)C(=O)OCCNC1=O)N[C@H](CO)Cc1ccccc1	?	i	i	?	i	i
CCO[C@H]1OC(C(=O)N2CCN(Cc3ccccc3)CC2)=C[C@@H](C2CCCCC2)[C@@H]1CCCO	?	-60	i	?	?	?
CC1CCN(S(=O)(=O)c2ccc3c(ccc(=O)n3CC(=O)Nc3ccc(C(C)C)cc3)c2)CC1	nt	nt	i	nt	i	i
COc1cc(C(=O)NCC(c2ccco2)N2CCCC2)ccc1OCc1ccc(Cl)cc1Cl (centres undefined)	18µM	?	i	?	nt	nt
O=C(NC(O)C(=O)c1ccccc1)c1ccccn1 (centres undefined)	i	i	i	i	i	i
COc1cc(-c2cccc(OC)c2OC)cc2c1OCCN(Cc1cn[nH]c1-c1ccc(Cl)cc1)C2	nt	nt	i	nt	nt	?
O=C(CNC1CCCC1)Nc1ccc(N2CCCCCC2)cc1	?	i	i	i	i	?
C=CCn1c2ccccc2c2nnc(SCCN3CCCCC3)nc21	i	i	i	i	nt	?
CC(C)Oc1cccc(C(=O)C2CCCN(C(=O)c3cc(C(F)(F)F)[nH]n3)C2)c1 (centres undefined)	i	-54.4	i	i	i	i
CN(C)CCO[C@@H](c1ccc(Cl)cc1)c1ccccn1	i	i	i	i	nt	i
CCCOc1ccc(-c2c(=O)n(OCc3ccc([N+](=O)[O-])cc3)c3ccccc3[n+]2[O-])cc1	i	i	?	i	i	i
